Several values for one entry are separate records, joined by “and”; a condition that tells them apart may be missing. Equal entries are not always repeated. The panel holds about 79,000 compounds, 15% with a hit somewhere; the sample as a whole holds those more often. Activity calls are given as the source filed them. Rule as the data show it: active = growth inhibition above about 70%; inactive = the rest.
Assay: NCI Yeast Anticancer Drug Screen. Data for the mec2-1 strain (AID 157)
Conditions: S. cerevisiae mec2-1 strain, at 5.0 µM (retest, dose inferred, filed as 0.5), hits give high values
How it was run: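 Yeast mec2-1 mutant treated with compound. Readout: growth inhibition vs vehicle controls.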

Row | SMILES | growth inhibition
1 | CN(C)c1ccc(C2CC(C)(O)Oc3cc4c(cc32)OCO4)cc1 (stereo unspecified) | -20% (inactive)
2 | O=P(NC1CCCCC1)(OCc1ccccc1)OCc1ccccc1 | 5% (inactive)
3 | COc1oc(C(=O)NC2CCCCC2)c(-c2ccc(Cl)cc2)c1S(=O)(=O)c1ccccc1 | 22% (inactive)
4 | C[Si](C)(C)/C=C/CCNC(C#N)c1ccccc1 (stereo unspecified) | 98% (active)
5 | CCOc1ccc(NC(=O)C2=C(C)NC(C)=C(C(=O)Nc3ccc(OCC)cc3)C2c2cccc([N+](=O)[O-])c2)cc1 | 0% (inactive)
6 | CN(C)CCOC1(Cc2ccc(F)cc2)CCC(C(C)(C)C)CC1 (stereo unspecified) | -12% (inactive) and -13% (inactive)
7 | CC1(C)CC(=O)C(/C=N/c2nc(-c3ccccc3)cs2)=C(O)C1 | 0% (inactive)
8 | CC(=O)Nc1ccc2c(c1)Cc1cc(N=C3C=CC(=O)O3)ccc1-2 | 87% (active)
9 | O=C1C=C(Cl)C(=O)C(c2ccc(Cl)cc2)=C1 | 21% (inactive)
10 | CNCCCNc1c2ccccc2nc2cccc([N+](=O)[O-])c12 | 89% (active)
11 | CCCCCCCCCCCC(O)S(=O)(=O)O (stereo unspecified) | -17% (inactive)
12 | CC(C)OC(=O)c1ccc(CCc2cc(O)c(Br)cc2O)cc1 | 42% (inactive)
13 | CCc1cc(O)c(Cl)c(C)c1Cl | 44% (inactive)
14 | CSc1nc(C)c(CCOC(C)=O)c(N=P(c2ccccc2)(c2ccccc2)c2ccccc2)n1 | -14% (inactive)
15 | CS(=O)(=O)SCc1ccc([N+](=O)[O-])cc1 | -25% (inactive)
16 | COC1=C(OC)C(=O)C(Sc2ccc3ccccc3c2)=CC1=O | 29% (inactive)

From PubChem BioAssay (NCI)
